Common to all, as to assay: NCI-60 one-dose screen, 48 h (100 = growth as untreated, 0 = no growth, -100 = all killed)
Test [1] relates to NCI-H23 lung. Conditions: 10 µM unless noted.
Test [2] relates to NCI-H226 lung.
The subject of test [3] is HOP-62 NSCLC.
The test system of test [4] is NCI-H460 lung.
For test [5], the system named is HOP-92 NSCLC. Conditions: 10 µM unless noted.
In test [6] the test system is NCI-H522 lung. Conditions: 10 µM unless noted.
Test [7] has as its system A549/ATCC NSCLC.
The test system of test [8] is 786-0 renal.
Test [9] has as its system COLO 205 colon. Conditions: 10 µM unless noted.
Test [10] has as its system DU-145 prostate.
In test [11] the test system is K-562 leukemia.
For test [12], the system named is MALME-3M melanoma.
The subject of test [13] is MDA-MB-231 breast.
The test system of test [14] is RXF 393 renal.
Test [15] has as its system SF-268 CNS.
Test [16] deals with SF-295 CNS.
The subject of test [17] is SF-539 CNS.
Test [18] relates to UACC-257 melanoma. Conditions: 10 µM unless noted.
The test system of test [19] is M14 melanoma.
Test [20] concerns NCI-H322M lung.

Molecules are shown by their SMILES. This is part of a sample that, as a whole, favours compounds with a hit. Of some 83,000 tested, about 20% had one in any assay.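 For each line, cells grew in 96-well plates with the test compound present at a single concentration for 48 hours.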 Calls of active or inactive are those of the source. Rule for the calls: active = growth percent below 10; inactive = the rest.

In the case of `CC1(C)CC([P+](c2ccccc2)(c2ccccc2)c2ccccc2)=NN1`, the growth in test [1] was 28.1% (inactive); in [2] (10 µM unless noted), 53.1% (inactive); in [3] (10 µM unless noted), 76.6% (inactive); in [4] (10 µM unless noted), 17.2% (inactive); in test [5], -1.14% (active); in test [6], 27.4% (inactive). For the same molecule, the growth in [7] (10 µM unless noted) is 37.1% (inactive); in test [8] (10 µM unless noted), 80.4% (inactive); in test [9], -49.9% (active); in test [10] (10 µM unless noted), 49.6% (inactive); in test [11] (10 µM unless noted), 9.92% (active); in test [12] (10 µM unless noted), 21.2% (inactive). For the same molecule, the growth in test [13] (10 µM unless noted) was 65.4% (inactive); in test [14] (10 µM unless noted) it was 59.6% (inactive); in test [15] (10 µM unless noted), 41.1% (inactive); in test [16] (10 µM unless noted) it was 53.2% (inactive); in [17] (10 µM unless noted), 51% (inactive); in [18], 2.89% (active). For the same molecule, the growth in test [19] (10 µM unless noted) was 71.9% (inactive).

As for `O=C(Nc1cccc(Br)c1)Oc1cccc2cccnc12`, the growth in [2] (10 µM) is 106% (inactive); in test [2] (100 µM) it was 63.1% (inactive); in test [20] (10 µM) it was 117% (inactive); in test [20] (100 µM) it was 84.9% (inactive); in [3] (10 µM), 102% (inactive); in [3] (100 µM), 50.1% (inactive). The growth is 104% (inactive) in test [4] (10 µM); 8.11% (active) in test [4] (100 µM); -56.9% [100 µM] (active) in test [6]; 99.1% (inactive) in [7] (10 µM); 20.7% (inactive) in [7] (100 µM); 94.9% (inactive) in [8] (10 µM). Further, the growth is 88.6% (inactive) in test [8] (100 µM); 115% (inactive) in test [10] (10 µM); 35.6% (inactive) in test [10] (100 µM); 109% (inactive) in test [11] (10 µM); 12.6% (inactive) in test [11] (100 µM); 114% (inactive) in test [12] (10 µM). The growth in [12] (100 µM) is 7.15% (active); in test [13] (10 µM), 98.4% (inactive); in test [13] (100 µM) it was 15.1% (inactive); in [14] (10 µM), 106% (inactive); in test [14] (100 µM), 55.6% (inactive); in test [15] (10 µM), 107% (inactive). In addition, the growth in test [15] (100 µM) was 20.9% (inactive); in [16] (10 µM), 97.4% (inactive); in test [16] (100 µM) it was 9.21% (active); in test [17] (10 µM), 97.1% (inactive); in [17] (100 µM), 9.58% (active); in test [18] it was 7.41% [100 µM] (active). For the same molecule, the growth in test [19] (10 µM) is 99.4% (inactive); in test [19] (100 µM) it was 16% (inactive).

As for `NC(N)=N/N=C/c1ccc([N+](=O)[O-])o1`, the growth was 65.5% (inactive) in test [1]; 100% (inactive) in test [2] (10 µM unless noted); 87.2% (inactive) in test [20] (10 µM unless noted); 113% (inactive) in [3] (10 µM unless noted); 80.2% (inactive) in test [4] (10 µM unless noted); 70.1% (inactive) in test [6]. Moreover, the growth in [7] (10 µM unless noted) was 80.2% (inactive); in [8] (10 µM unless noted), 98% (inactive); in [10] (10 µM unless noted), 91.5% (inactive); in [11] (10 µM unless noted) it was 94.6% (inactive); in [12] (10 µM unless noted), 68.1% (inactive); in test [13] (10 µM unless noted), 105% (inactive). In addition, the growth in [14] (10 µM unless noted) was 95.7% (inactive); in test [15] (10 µM unless noted), 90.3% (inactive); in [16] (10 µM unless noted) it was 93.4% (inactive); in [17] (10 µM unless noted) it was 104% (inactive); in [18], 67.1% (inactive); in [19] (10 µM unless noted) it was 99.1% (inactive).

In the case of `CCC1OC(OC)C=CC1=O` (stereo not drawn), the growth was 103% (inactive) in test [2] (10 µM unless noted); 108% (inactive) in test [20] (10 µM unless noted); 98.2% (inactive) in [3] (10 µM unless noted); 108% (inactive) in test [4] (10 µM unless noted); 90.1% (inactive) in [5]; 95.5% (inactive) in test [6]. Also, the growth in [7] (10 µM unless noted) was 102% (inactive); in [8] (10 µM unless noted), 99.9% (inactive); in [9] it was 103% (inactive); in [10] (10 µM unless noted), 107% (inactive); in [11] (10 µM unless noted), 87.2% (inactive); in test [12] (10 µM unless noted) it was 99.9% (inactive). Further, the growth in [13] (10 µM unless noted) was 106% (inactive); in test [14] (10 µM unless noted), 113% (inactive); in [15] (10 µM unless noted), 108% (inactive); in [16] (10 µM unless noted), 98.1% (inactive); in test [17] (10 µM unless noted) it was 101% (inactive); in test [18] it was 117% (inactive). In addition, in [19] (10 µM unless noted), the growth is 104% (inactive).

Consider `C[N+](C)=c1ccc2nc3c(cc(NCCCNc4cc5oc6cc(=[N+](C)C)ccc-6nc5c5ccccc45)c4ccccc43)oc-2c1`, for which the growth is -56.1% (active) in [1]; 73.2% (inactive) in [2] (10 µM unless noted); 44.4% (inactive) in [3] (10 µM unless noted); -56.2% (active) in test [4] (10 µM unless noted); 59% (inactive) in test [5]; 32% (inactive) in [6]. Also, the growth in test [7] (10 µM unless noted) is 20.5% (inactive); in test [8] (10 µM unless noted) it was -68.5% (active); in test [10] (10 µM unless noted), -100% (active); in test [11] (10 µM unless noted), -0.99% (active); in test [12] (10 µM unless noted), 35.6% (inactive); in test [13] (10 µM unless noted) it was -36.2% (active). Besides, the growth is 58.2% (inactive) in [14] (10 µM unless noted); 55% (inactive) in test [15] (10 µM unless noted); 45% (inactive) in test [16] (10 µM unless noted); -9.59% (active) in test [17] (10 µM unless noted); 65.1% (inactive) in test [18]; 28.9% (inactive) in [19] (10 µM unless noted).

In the case of `CC(=O)ON=C1C=CC(=C(C#N)c2ccccc2)C=C1`, the growth in test [1] is 91.7% (inactive); in test [2] (10 µM unless noted), 66.8% (inactive); in test [3] (10 µM unless noted) it was 55.1% (inactive); in test [4] (10 µM unless noted) it was 4.7% (active); in [5], 33.1% (inactive); in test [6] it was -24.2% (active). In addition, the growth in test [7] (10 µM unless noted) is 32.2% (inactive); in [8] (10 µM unless noted), 15.4% (inactive); in test [9], 90.6% (inactive); in test [10] (10 µM unless noted) it was 1.67% (active); in test [11] (10 µM unless noted) it was 28.1% (inactive); in test [12] (10 µM unless noted), 83.3% (inactive). Further, the growth was 13.9% (inactive) in test [13] (10 µM unless noted); 35.5% (inactive) in test [14] (10 µM unless noted); 14.1% (inactive) in test [15] (10 µM unless noted); 39.8% (inactive) in test [16] (10 µM unless noted); 24.5% (inactive) in test [17] (10 µM unless noted); 30.5% (inactive) in test [18]. Moreover, the growth in test [19] (10 µM unless noted) is 22.2% (inactive).

Take `Cc1ccc(N=C=C(c2ccccc2)c2ccccc2)cc1`: the growth is 81% (inactive) in test [1]; 90.3% (inactive) in test [2] (10 µM unless noted); 104% (inactive) in test [3] (10 µM unless noted); 97.3% (inactive) in [4] (10 µM unless noted); 76% (inactive) in test [6]; 97.5% (inactive) in test [7] (10 µM unless noted). Further, the growth was 70.1% (inactive) in [8] (10 µM unless noted); 114% (inactive) in test [9]; 108% (inactive) in test [10] (10 µM unless noted); 8.39% (active) in test [11] (10 µM unless noted); 95% (inactive) in test [12] (10 µM unless noted); 83.3% (inactive) in [13] (10 µM unless noted). Also, the growth in [14] (10 µM unless noted) was 92.5% (inactive); in test [15] (10 µM unless noted), 93.5% (inactive); in test [16] (10 µM unless noted), 98% (inactive); in test [17] (10 µM unless noted), 91% (inactive); in test [18] it was 89.1% (inactive); in test [19] (10 µM unless noted), -7.3% (active).

The values are drawn from PubChem BioAssay (NCI).
